# From PubChem BioAssay (NCATS)
# Inconclusive results are not listed. A call without a number means that no potency is given here. A number with no mark means an inactive call. Active and inactive are the calls of the source. Calls come from the whole dose curve; as a rule, active = well fitted cell-killing curve with a large enough effect; inconclusive = small, poorly fitted or top-dose-only effect, or effect the other way; inactive = flat fitted curve, though single readings scatter.
# How the values were obtained:
# Experiment in all cases: Primary qHTS to identify gynecologic anti-cancer compounds using libraries of approved drugs and bioactive compounds (AID 1345084); note: nearly all actives have a fitted effect of over 55% in size
# Details in all cases: Gynecologic cancer cell panel viability, ATPlite luminescence, 48 h; series mostly up to 57.5 µM
# C33A = test system: C33A
# Procedure, shortened: (§1)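 In this quantitative HTS, cell killing is estimated from loss of ATP-dependent luciferase light. Cells see five compound concentrations over a 48 h exposure.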
# CASKI = test system: CASKI
# Procedure, shortened: as §1
# CAOV3 = test system: CAOV3
# Procedure, shortened: as §1
# Potency is the fitted concentration of half-maximal effect.
structure (smiles),measurement,setting,value
COc1cc(C2Oc3c(OC)cc(CCCO[C@@H]4O[C@H](CO)[C@@H](O)[C@H](O)[C@H]4O)cc3C2CO)ccc1O (some centres undefined),Potency,C33A,inactive
same,Potency,CASKI,inactive
CC(C)c1nc(N(C)S(C)(=O)=O)nc(-c2ccc(F)cc2)c1/C=C/[C@@H](O)C[C@@H](O)CC(=O)O,Potency,C33A,inactive
same,Potency,CASKI,inactive
CO[C@@H]1CC[C@H](OC[C@]2(COC(=O)c3ccc(C)[nH]3)[C@H](OC(C)=O)CC[C@@]3(C)[C@@H]4CC=C(C)[C@@H](C5=C(O)C(=O)OC5O)[C@]4(C)CC[C@@H]32)O[C@H]1C (some centres undefined),Potency,C33A,inactive
same,Potency,CAOV3,inactive
same,Potency,CASKI,inactive
COC(=O)C1=CO[C@@H](O[C@@H]2O[C@H](CO[C@@H]3O[C@H](COC(=O)/C=C/c4ccc(O)cc4)[C@@H](O)[C@H](O)[C@H]3O)[C@@H](O)[C@H](O)[C@H]2O)[C@@H]2C(CO)=CC[C@H]12,Potency,C33A,inactive
same,Potency,CASKI,inactive
COc1cc2c(Nc3ccc(Cl)c(Cl)c3F)ncnc2cc1OCC1C[C@@H]2CN(C)C[C@@H]2C1 (some centres undefined),Potency,CAOV3,31.6 µM (active)
same,Potency,CASKI,11.2 µM (active)
CC1(C)CCC2(C(=O)OC3OC(COC4OC(CO)C(O)C(O)C4O)C(O)C(O)C3O)CCC3(C)C(=CCC4C5(C)CCC(O)C(C)(C(=O)O)C5CCC43C)C2C1O (centres undefined),"activity change, negative = cytotoxicity",C33A,2.23% [at 11.6 µM]
same,"activity change, negative = cytotoxicity",CASKI,3.04% [at 11.6 µM]
c1nc(NC2CCCCCC2)c2cc(CNC[C@H]3CCCO3)sc2n1,Potency,C33A,inactive
same,Potency,CASKI,inactive
COc1ccc(/C=C/C(=O)O[C@@H]2[C@@H](O)[C@H](C)O[C@@H](OC3C4C=COC(O[C@@H]5O[C@H](CO)[C@@H](O)[C@H](O)[C@H]5O)C4C4(CO)OC34)[C@@H]2O)cc1OC (some centres undefined),Potency,C33A,inactive
same,Potency,CASKI,inactive
CC(=O)c1cnc2ccc(-c3cc(Cl)c(O)c(Cl)c3)nc2c1NC1CCC(CN(C)C)CC1 (centres undefined),Potency,C33A,0.224 µM (active)
same,Potency,CASKI,1 µM (active)
